According to PubChem BioAssay AID1850 (Southern Research Specialized Biocontainment Screening …, 2009):
The campaign covered roughly 310,000 compounds. About 1,000 (0.32%) were called active. Not all results are given here. Entries with a potency or affinity are not part of this list. A number with no mark means an inactive call. No rule for the calls is given here.

Assay: PhoP regulon inhibitors, Salmonella typhi PhoP promoter GFP reporter, confirmatory (AID 1850);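 also: 0% = induced wells with vehicle and 100% = uninduced wells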
Details: fluorescence, 4 h, at 50 µM, active compounds read high

| SMILES | inhibition [%] |
| --- | --- |
| OC(CN1CC=C(/C=C/c2ccc(Br)cc2)CC1)c1ccccc1 (stereo not drawn) | -9.93 |
| COc1ccc(/C=C/C2=CCN(C)CC2)cc1 | 17.2 |
| CCOc1ccc(S(=O)(=O)N2CCN(C(=O)c3ccncc3)CC2)cc1 | -2.75 |
| CC1CN(C(=O)CCC(=O)NCc2ccccc2)c2ccccc2S1 (stereo not drawn) | 6.38 |
| OC(CNCC1CCCO1)Cn1c2ccc(Br)cc2c2cc(Br)ccc21 (stereo not drawn) | -0.49 |
| OC(CNCC1CCCO1)Cn1c2ccccc2c2ccccc21 (stereo not drawn) | 14.3 |
| NC(=O)Cn1c(=O)n(CC(=O)N2CCCCC2)c(=O)c2sccc21 | 2.84 |
| COc1ccc(CNCCc2c(C)[nH]c3ccc(OC(F)(F)F)cc23)c(OC)c1 | -3.23 |
| COc1ccc2[nH]c(C)c(CCNCc3cc(OC)c(OC)c(OC)c3)c2c1 | 7.48 |
| Cc1[nH]c2ccc(OC(F)(F)F)cc2c1CCNCc1cccc([N+](=O)[O-])c1 | 6.4 |
| COc1ccc2[nH]c(C)c(CCNC(=S)Nc3ccccc3OC)c2c1 | -5.5 |
| O=C(CN1CCC(C(O)(c2ccccc2)c2ccccc2)CC1)Nc1cc(Cl)ccc1Cl | -20 |
| COc1ccccc1C(=O)NC(=O)Nc1nc(-c2ccccc2)cc(C(F)(F)F)n1 | 2.17 |
| COc1cc(/C=C/C(=O)O)ccc1O | 10.8 |
| C/C=C/c1ccc(O)c(OC)c1 | 1.57 |
| C/C(=N\Nc1nc(C)cc(-c2ccccc2)n1)c1ccc(O)cc1 | -2.43 |
| Cc1cccc(C)c1NC(=O)CN(C)C(=O)c1ccc2nc[nH]c2c1 | 1.29 |
| Cc1ccc(C(=O)NCC(C)NC(=O)c2ccc(C)c([N+](=O)[O-])c2)cc1[N+](=O)[O-] (stereo not drawn) | -3.75 |
| O=C1c2ccccc2NC(c2ccc(-c3cccc([N+](=O)[O-])c3)o2)N1O (stereo not drawn) | -4.04 |
| CCOC(=O)c1ccc(-c2ccc(C3Nc4ccccc4C(=O)N3O)o2)cc1 (stereo not drawn) | -7.99 |
| CCN1CCN(c2ccc(S(=O)(=O)N3CCCCC3)cc2NC(=O)c2ccccc2)CC1 | -7.27 |
| CSC(=NS(=O)(=O)c1ccc(C)cc1)SC | 2.62 |
| CCC(C)(C)NC(=O)CN(CC1CCCO1)C(=O)CCC(=O)Nc1nccs1 (stereo not drawn) | 1.73 |
| CCOC(=O)C1CCN(c2cc3c(cc2NC(=O)c2ccccc2F)n(C)c(=O)n3C)CC1 | -6.44 |
| O=C(O)c1cn(-c2ccc(F)c(F)c2)c2c(F)c(F)c(F)c(F)c2c1=O | -8.9 |
| CC1CCc2cc(F)cc3c(O)c(C(=O)NCCN(C)C)c(=O)n1c23 (stereo not drawn) | -11.2 |
| CCOC(=O)c1cn(CC2CC2)c2cc(F)c(F)cc2c1=O | -1.36 |
| CCN(CC)CCCNC(=O)c1c(O)c2cc(F)cc3c2n(c1=O)C(C)CC3 (stereo not drawn) | -12.5 |
